In the library only some 1.1% were active in any assay of this set; here they are far more common.
PI4K2A inh: blocks human PI4K2A kinase activity. purified PI4K2A, ADP-Glo luminescence, 1 h; stronger effect = lower value. activity change, negative = inhibition, % at 76.9 µM. 0.13% of 420,000 active. AID 1346378; in the data active = activity change below about -50%; inconclusive = mostly about -30% to -49%
Target sequence (Q9BTU6 whole entry, looked up): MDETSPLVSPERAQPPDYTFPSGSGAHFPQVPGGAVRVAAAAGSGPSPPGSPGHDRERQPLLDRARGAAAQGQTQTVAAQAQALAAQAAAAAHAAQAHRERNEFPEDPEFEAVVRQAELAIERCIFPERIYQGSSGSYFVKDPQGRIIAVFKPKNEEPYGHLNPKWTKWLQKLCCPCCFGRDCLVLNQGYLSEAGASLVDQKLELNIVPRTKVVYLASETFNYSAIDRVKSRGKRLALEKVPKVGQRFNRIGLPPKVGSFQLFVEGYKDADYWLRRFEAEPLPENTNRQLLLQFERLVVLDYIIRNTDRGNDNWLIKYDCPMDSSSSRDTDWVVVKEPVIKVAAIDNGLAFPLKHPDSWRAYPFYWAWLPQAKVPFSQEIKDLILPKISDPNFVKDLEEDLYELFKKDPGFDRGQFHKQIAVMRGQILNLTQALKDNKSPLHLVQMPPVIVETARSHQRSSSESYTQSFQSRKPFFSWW
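Compounds are screened against recombinant PI4K2A using PI as substrate and ATP, the latter dispensed at 300 microM. Reactions run one hour at ambient temperature before ADP-Glo detection; full inhibition defined by wells lacking enzyme.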
rTrxR1 inhibitor: rat TrxR1 inhibition; O89049; recombinant rTrxR1, NADPH fluorescence consumption, selenite substrate; Potency, µM (highest dose often 114 µM), hits mostly inhibitors; 1% of 390,000 active; also: nearly all actives have a fitted effect of over 65% in size
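Rat TrxR1 (90 nM in the dispensed reagent) was pre-reduced with 400 uM NADPH for 5 min at room temperature, then incubated with compound for 15 min. After 400 uM selenite was added, NADPH fluorescence (Ex 340/Em 450 nm) was followed for 8 min.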
LDHA block: LDHA (human) enzyme inhibition; P00338; purified LDHA, NADH/diaphorase-resazurin fluorescence; stronger effect = lower value; activity change, % (values are at about 110 or 230 µM); 0.15% of 480,000 active; AID 1347041; in the data active = activity change below about -30%; inconclusive = mostly about -25% to -30%
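Human LDH5 (2 nM) was incubated with 0.06 mM NADH and 0.2 mM pyruvate for 5 min at room temperature in Tris pH 7.4. Remaining NADH was coupled through diaphorase/resazurin, and resorufin fluorescence was read at 0 and 20 min.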
a7 integrin act: integrin-mediated muscular dystrophy alleviation activation; alpha7betagal myoblasts, beta-gal FDG fluorescence, 48 h; Potency, µM (highest dose often 38.3 µM), actives largely listed as activators; 0.064% of 350,000 active; AID 624291; also: nearly all actives have a fitted effect of over 60% in size
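alpha7betagal+/- myoblasts (passage 13, 250/well) treated 48 h at 37C with compounds at 1:260 dilution of DMSO stock. Lysed, then beta-galactosidase activity read as FDG fluorescence (ex 480/em 540) after 30 min, with pre-read for autofluorescence.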
GALK inh: blocks human galactokinase activity. P51570. Purified GALK, Kinase-Glo residual ATP luminescence. Potency, µM (doses to about 57.5 µM), actives largely listed as inhibitors. 0.007% of 270,000 active. AID 1868
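Quantitative HTS: GALK 5 nM, ATP 35 uM, galactose 100 uM, 1 h room temperature, then luciferase-based ATP detection.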
TrxR1 substrate: is turned over as a substrate by rat TrxR1. purified TrxR1 substrate turnover, NADPH consumption readout. Potency, µM (highest dose often 114 µM). 0.01% of 390,000 active; also: nearly all actives have a fitted effect of over 50% in size
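Rat TrxR1, dispensed at 90 nM, was prereduced with 400 uM NADPH (final) for 5 min at ~22 deg C, then incubated with compound 15 min before 400 uM selenite. A first-read NADPH fluorescence drop versus no-compound background flagged substrates.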
Numbers stand for hits; 0 = inactive; ? = inconclusive; - = no result shown; ! = a repeat was not active; [ ] = another dose, or the depositor's remark. Unless noted, calls follow the shape of the dose curve; as a rule, active = well fitted curve in the direction sought with a large enough effect; inconclusive = small, poorly fitted or top-dose-only effect, or another doubt; inactive = no such curve, though single readings can be large; an effect the other way counts as inactive or inconclusive.

SMILES	PI4K2A inh	rTrxR1 inhibitor	LDHA block	a7 integrin act	GALK inh	TrxR1 substrate
Clc1ccccc1OCCCCN1CCNCC1	0	0	-41	0	0	0
CCOc1ccc(NC(=O)c2c(NC(=O)CN3CCCC(C)C3)sc3c2CCC3)cc1 (stereo unspecified)	-	-	0	-	-	-
N#C/C(=C\c1ccc(C(=O)O)cc1)c1ccccn1	-65.2	0	0	0	0	0
Cc1nc(-n2nc(C)c(Cl)c2C)sc1C(=O)N1CCCC1	-	-	0	-	-	-
C[C@@H]1CN([C@H](C)CO)C(=O)CCCn2cc(nn2)CO[C@H]1CN(C)S(=O)(=O)c1ccc2c(c1)OCCCO2	0	-	-30	0	-	-
NC(=O)c1c(N)sc2c1CCCCC2	?	0	0	0	0	0
OCc1cc2ccc(Br)cc2[nH]1	-	-	0	-	-	-
Cn1nnnc1Sc1ncnc2scc(-c3ccc[nH]3)c12	0	50µM	0	-	-	0
CCCc1ccc(S(=O)(=O)NCCc2cccc3cccnc23)cc1	-	-	0	-	-	-
NS(=O)(=O)c1cccc(C(=O)NC2CCSc3ccccc32)c1 (stereo unspecified)	0	0[0.457 µM]	0	0	0	0
COCC(C)NC(=O)CSc1nc2ccccc2nc1C (stereo unspecified)	-	-	0	-	-	-
O=C(Nc1ccc(Cl)cc1)Nc1cccnc1	0	0	-34	0	0	0
Cn1c(SCC(=O)Nc2cccc(C(=O)O)c2)nnc1-c1cc2cc(Br)ccc2o1	0	0	-34.2	0	0	0
CCOc1ccc2c(c1)cc(C(=O)N1CCCCC1)n2C	-	-	0	-	-	-
Cc1c(-c2ccccc2)nn2c1NC(=O)CC2C(=O)Nc1ccc2c(c1)OCO2 (stereo unspecified)	-	-	0	-	-	-
CCCCc1cc(=O)oc2cc(OCC(=O)NC(Cc3c[nH]c4ccc(O)cc34)C(=O)O)ccc12 (stereo unspecified)	-68	0	0	0	-	0
NC(=O)c1ccccc1NC(=S)NC(=O)CCc1ccccc1	0	0	0	0	0	0
O=C(NCc1ccccc1)c1cccc(NC(=O)c2ccco2)c1	0	0	0	0	0	0
Cc1ccc(C(=O)O/N=C(\N)c2ccccn2)c(C)c1	-84.8	0	0	0	?	0
CN1CCc2nc(SCC(=O)Nc3cccc(F)c3)c(C#N)c(-c3cccs3)c2C1	0	5.01µM	0	0	0	0
CC(=O)Nc1ccc(NC(=O)C(C)On2nnc3ccc(Cl)cc32)cc1 (stereo unspecified)	-	-	0	-	-	-
COc1ccc(/C=C2/C(=O)ON=C2c2ccccc2)cc1OC	0	32µM	-60	0	0	0
O=C(O)c1cc(S(=O)(=O)Nc2ccc3oc(=O)sc3c2)ccc1O	-68	0	?	0	0	0
Cn1c(=O)c2c(ncn2CCC(=O)Nc2cccc(C(N)=O)c2)n(C)c1=O	-	-	0	-	-	-
O=c1c(C(c2ccccc2)c2c(O)nc3n(c2=O)CCCS3)c(O)nc2n1CCCS2	0	?	0	0	0	0
SMILES	PI4K2A inh	rTrxR1 inhibitor	LDHA block	a7 integrin act	GALK inh	TrxR1 substrate
C/C=C\C=C\C(=O)N1CC2(CC(c3cccc(NC(=O)COc4ccc(Cl)cc4)c3)=NO2)C[C@H]1C(N)=O (stereo partly specified)	0	25µM	0	0	0	0
Cc1ccc(C(=O)Cn2c(=O)n(CCc3ccccc3)c(=O)c3sccc32)cc1	-	-	0	-	-	-
CCOC(=O)C1CCN(C(=O)c2cc3cc(OCC)ccc3n2C)CC1	-	-	0	-	-	-
CCOc1cc(CNc2ccc(O)cc2)ccc1OCc1ccc(Cl)cc1Cl	?	28.2µM	0	0	0	0
CCc1nnc(NC(=O)c2ccc(-c3ccc(Cl)cc3)o2)s1	0	0	0	?	0	0
COc1ccc(-c2cn3cc(C(=O)NN)ccc3n2)cc1	-72	0	0	?	0	0
C[C@H](CO)N1C[C@H](C)[C@@H](CN(C)C(=O)Nc2ccc(C(F)(F)F)cc2)Oc2ccc(NC(=O)c3ccncc3)cc2C1=O	0	?	0	0	-	0
Cc1ccc(-c2cc(C(=O)O)c3cc(Br)ccc3n2)cc1	-	-	0	-	-	-
Cc1ccc2c(Cl)cc(Cl)c(OCC(=O)NC(C)C(C)C)c2n1 (stereo unspecified)	-	-	0	-	-	-
O=C(NC1CCCC1)c1cc(-c2ccccn2)nc2c(Cl)cccc12	-	-	0	-	-	-
O=C1c2ccccc2NC(c2ccc(-c3cccc(F)c3)o2)N1O (stereo unspecified)	0	0	0	-	-	0
CCOC(=O)COc1ccccc1/C=C\[N+](=O)[O-]	0	2.8µM	0	0	0	0
CCOc1ccc(-c2cc(=O)c3ccc(NC(=O)c4ccccc4Cl)cc3o2)cc1	-	-	0	-	-	-
Cc1ccc(-c2nc(CS(=O)CC(=O)NCCc3ccccc3)c(C)o2)cc1 (stereo unspecified)	-	-	0	-	-	-
CCOc1cc(/C=C2\C(=O)ON=C2c2ccccc2)ccc1OC	0	18µM	-61	?	0	0
COc1ccccc1N1CCN(C(=O)c2cc(-c3ccco3)on2)CC1	0	44.7µM	0	0	0	0
COc1cc(OC)cc(C(=O)O/N=C(\N)c2ccccn2)c1	0	0	0	0	0	0
COc1ccccc1CNC(=O)COC(=O)c1cc(C)nc2ccccc12	0	0	0	0	-	0
CCOC(=O)c1ccc(-n2c(CN3CCC(O)CC3)nc3ccc([N+](=O)[O-])cc3c2=O)cc1	0	50µM	0	0	0	0
O=C(CN1CCN(c2ccc(F)cc2)CC1)c1ccc2c(c1)OCO2	0	25.1µM	0	0	0	0
CCc1nnc(NC(=O)c2ccc(S(=O)(=O)NCC(C)C)cc2)s1	0	0	0	12.6µM	0	0
O=C(CCc1ncc(-c2ccc(F)cc2F)o1)Nc1ccc2c(c1)C(=O)NC2	-	-	0	-	-	-
O=C(NCc1ccc(N2CCCC2)nc1)c1cc(Cl)ccc1O	-	-	0	-	-	-
C[N+](C)(C)c1ccc(/C=N/Nc2nc(Cl)c(C#N)c(Cl)c2Cl)cc1	0	70.8µM	0	0	0	0
Cc1cc(C)nc(N/N=C/c2sccc2C)n1	0	0	0	0	0	0
SMILES	PI4K2A inh	rTrxR1 inhibitor	LDHA block	a7 integrin act	GALK inh	TrxR1 substrate
O=C(Nc1ccc(Cc2ccc(NC(=O)Nc3cccnc3)cc2)cc1)Nc1cccnc1	0	-	0	0	-	-
Cc1ccc(N2C(=O)[C@@H]3[C@H](C2=O)C2c4ccccc4C=CN2[C@@H]3C(=O)c2ccco2)c(C)c1 (stereo partly specified)	?	14µM	0	0	0	0
Cc1cccc(NC(=O)CSCn2nnc3c(=O)[nH]c(Cc4ccc(F)cc4)nc32)c1C	-	-	0	-	-	-
O=C(CSc1oc(-c2ccco2)nc1S(=O)(=O)c1ccc(F)cc1)NCC1CCCO1 (stereo unspecified)	0	16µM	0	0	0	0
CCCc1ccc(C2(C)NC(=O)N(Cc3ncc(-c4ccccc4)o3)C2=O)cc1 (stereo unspecified)	-	-	0	-	-	-
CCCCNC(=O)CS(=O)Cc1nc(-c2cccs2)oc1C (stereo unspecified)	0	6.31µM	0	0	0	0
Nc1sc2c(c1C(=O)NC1CCS(=O)(=O)C1)CCC2 (stereo unspecified)	0	25.1µM	0	0	0	0
Cc1ccc(/C=[N+](\[O-])c2ccc(N(C)C)cc2)c2nsnc12	0	22.4µM	0	0	0	0
